According to PubChem BioAssay (NCATS):
Where “and” joins values, the source holds several entries; their conditions need not be identical. Equal entries are not always repeated. Results filed as inconclusive are left out. Calls of active or inactive are those of the source. The call rests on the fitted dose curve; in most records, active means well fitted curve in the direction sought with a large enough effect; inconclusive means small, poorly fitted or top-dose-only effect, or another doubt; inactive means no such curve, though single readings can be large; an effect the other way counts as inactive or inconclusive.

molecular target: Peroxisome proliferator-activated receptor alpha (Homo sapiens) (UniProt Q07869); experiment: qHTS assay for small molecule agonists of the peroxisome proliferator-activated receptor alpha (PPARalpha) signaling pathway (AID 651778); details: PathHunter PPARalpha complementation, chemiluminescence, 6 h; max response: active compounds read high; on max response: % of control where 0% means no effect
Sequence (Q07869 whole entry, looked up): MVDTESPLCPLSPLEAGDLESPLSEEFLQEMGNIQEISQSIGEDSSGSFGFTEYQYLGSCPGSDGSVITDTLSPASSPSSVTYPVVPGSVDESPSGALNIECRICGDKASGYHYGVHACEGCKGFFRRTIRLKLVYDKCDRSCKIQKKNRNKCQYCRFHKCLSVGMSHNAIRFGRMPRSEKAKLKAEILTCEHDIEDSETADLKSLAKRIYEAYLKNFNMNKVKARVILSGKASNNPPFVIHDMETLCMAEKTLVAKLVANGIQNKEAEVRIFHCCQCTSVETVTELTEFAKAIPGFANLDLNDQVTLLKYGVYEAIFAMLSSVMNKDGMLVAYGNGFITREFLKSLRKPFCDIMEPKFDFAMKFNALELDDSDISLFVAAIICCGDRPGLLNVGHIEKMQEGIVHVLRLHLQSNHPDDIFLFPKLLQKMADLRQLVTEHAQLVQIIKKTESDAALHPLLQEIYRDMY
How it was run: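 Cells plated at 2,000/well and held overnight at 37 C, 5% CO2, then compound added by pin tool for 6 hr; after PathHunter detection reagent and 60 min at room temperature, chemiluminescence from enzyme complementation was read.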
Potency means the concentration at half of the fitted maximal effect.

Row | Compound | max response | Potency
1 | CCCCCCc1ccc(-c2ccc(C#N)cc2)cc1 | -3.23% (inactive) | 
2 | Nc1cnn([C@@H]2O[C@H](CO)[C@@H](O)[C@H]2O)c(=O)n1 | -1.23% (inactive) | 
3 | CCCCCCCCOc1ccc(C(=O)O)cc1 |  | 7.08 µM (active)
4 | Oc1c(Cl)cc(Cl)c(Cl)c1Cl | 4.27% (inactive) | 
5 | CC(C)OCC1CO1 (configuration not stated) | -4.21% (inactive) | 
6 | C/C(Cl)=C/CCl | -4.68% (inactive) | 
7 | CCCCNCC | -6.73% (inactive) | 
8 | O=c1[nH]ncc2ccccc12 | -3.48% (inactive) | 
9 | c1ccc(COCc2ccccc2)cc1 | -3.88% (inactive) | 
10 | O=[N+]([O-])c1cccc(I)c1 | -0.601% (inactive) | 
11 | Nc1ccc2c(c1)C(=O)c1ccccc1C2=O | -6.61% (inactive) and 0.0151% (inactive) | 
12 | c1ccc2c(c1)ccc1ccccc12 | -2.79% (inactive) and 0.0819% (inactive) | 
13 | Nc1ccc(N=Nc2ccccc2)c(N)c1 | -3.41% (inactive) | 
14 | Cc1ccc(C(=O)O)cc1[N+](=O)[O-] | -2.73% (inactive) | 
15 | COc1ccc([N+](=O)[O-])cc1N | -6.59% (inactive) and -0.402% (inactive) | 
16 | OCC(CO)(CBr)CBr | -0.558% (inactive) and -3.38% (inactive) | 
17 | Nc1cc(C(=O)O)c(O)c(S(=O)(=O)O)c1 | -5.08% (inactive) | 
18 | Oc1ccc2c(c1)OCO2 | -2.87% (inactive) | 
19 | c1ccncc1 | -4.5% (inactive) | 
20 | CC(=O)OC1CC(C)OC(C)O1 (configuration not stated) | -4.25% (inactive) and 0.0018% (inactive) | 

Row | Compound | max response | Potency
21 | O=C(OCc1ccccc1)c1ccccc1O | -2.61% (inactive) and -0.719% (inactive) | 
22 | C/C=C/C=C/C=O | -0.84% (inactive) | 
23 | CCN(CC)c1ccc2c(C)cc(=O)oc2c1 | -3.98% (inactive) | 
24 | c1c[nH]cn1 | -0.778% (inactive) | 
25 | c1ccc(SCCSc2ccccc2)cc1 | 2.97% (inactive) | 
26 | O=C(O)/C=C/c1ccc(/C=C/C(=O)O)cc1 | -4.38% (inactive) | 
27 | CCCCOC(=O)COc1ccc(Cl)cc1Cl | 7.72% (inactive) and -1.16% (inactive) | 
28 | CC(=O)OC(C(=O)c1ccccc1)c1ccccc1 (configuration not stated) | -5.41% (inactive) | 
29 | CCCCCCN | 1.86% (inactive) | 
30 | CC(=O)Nc1cccc(C)c1 | -3.01% (inactive) | 
31 | CCC(Cl)CC(Cl)C(Cl)C(Cl)C(Cl)C(C)Cl (configuration not stated) | -3.58% (inactive) | 
32 | COc1ccc(C)cc1N | -6.24% (inactive) | 
33 | CCc1ccc(C(c2ccc(CC)cc2)C(Cl)Cl)cc1 | -1.02% (inactive) | 
34 | C[C@@H]1CC2(OC(O)[C@]3(C)O[C@H]23)O[C@H]2C[C@@]3(C)[C@@H]4CC[C@H]5C(C)(C)C(O[C@@H]6OC[C@@H](O)[C@H](O)[C@H]6O)CC[C@@]56C[C@@]46CC[C@]3(C)[C@@H]12 (some centres not stated) | 6.75% (inactive) | 
35 | O=[N+]([O-])c1ccccc1Nc1ccccc1 | -0.358% (inactive) | 
36 | C=CC1CO1 (configuration not stated) | 1.5% (inactive) | 
37 | COc1cc(-c2ccc(N=C=O)c(OC)c2)ccc1N=C=O | 20.1% (inactive) | 
38 | CCOC(=O)C1OC1c1ccccc1 (configuration not stated) | -1.32% (inactive) | 
39 | COc1ccc(C(=O)Nc2ccccc2)cc1[N+](=O)[O-] | -0.106% (inactive) | 

molecular target: Nuclear receptor ROR-gamma (Homo sapiens) (UniProt P51449); experiment: qHTS assay for small molecule antagonists of the retinoid-related orphan receptor gamma (ROR-gamma) signaling pathway (AID 651802); details: ROR-gamma antagonist cell reporter assay; series mostly up to 92.2 µM; further: nearly all actives have a fitted effect of over 60% in size
Sequence (P51449 whole entry, looked up): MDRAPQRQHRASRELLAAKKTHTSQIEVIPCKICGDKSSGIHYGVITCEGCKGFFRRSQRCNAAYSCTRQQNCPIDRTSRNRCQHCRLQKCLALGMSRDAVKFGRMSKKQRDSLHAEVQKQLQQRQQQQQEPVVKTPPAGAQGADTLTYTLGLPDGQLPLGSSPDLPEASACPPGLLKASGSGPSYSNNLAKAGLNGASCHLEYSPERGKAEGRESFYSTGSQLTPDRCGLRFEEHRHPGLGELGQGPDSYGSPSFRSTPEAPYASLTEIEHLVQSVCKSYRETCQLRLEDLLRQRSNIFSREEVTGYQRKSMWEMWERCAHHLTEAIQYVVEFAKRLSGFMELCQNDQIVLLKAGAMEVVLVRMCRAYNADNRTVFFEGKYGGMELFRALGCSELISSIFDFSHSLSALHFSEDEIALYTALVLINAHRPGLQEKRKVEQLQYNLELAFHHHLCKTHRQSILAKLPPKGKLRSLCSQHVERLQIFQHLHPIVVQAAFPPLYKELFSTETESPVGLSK
How it was run: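 CHO cells carrying TET-inducible ROR-gamma and an ROR response element–luciferase reporter were exposed to compound, then induced with doxycycline. After 16hr at 37C, luminescence was read; lower signal indicates antagonism.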

Row | Compound | Potency
40 | Nc1cnn([C@@H]2O[C@H](CO)[C@@H](O)[C@H]2O)c(=O)n1 | 5.31 µM (active)
41 | CCCCCCCCOc1ccc(C(=O)O)cc1 | inactive
42 | Oc1c(Cl)cc(Cl)c(Cl)c1Cl | 33.5 µM (active)
43 | C/C(Cl)=C/CCl | inactive
44 | CCCCNCC | inactive
45 | O=c1[nH]ncc2ccccc12 | inactive
46 | c1ccc(COCc2ccccc2)cc1 | inactive
47 | O=[N+]([O-])c1cccc(I)c1 | inactive
48 | Nc1ccc2c(c1)C(=O)c1ccccc1C2=O | inactive
49 | c1ccc2c(c1)ccc1ccccc12 | inactive
50 | Nc1ccc(N=Nc2ccccc2)c(N)c1 | inactive
51 | COc1ccc([N+](=O)[O-])cc1N | inactive
52 | OCC(CO)(CBr)CBr | inactive
53 | Oc1ccc2c(c1)OCO2 | inactive
54 | c1ccncc1 | inactive
55 | CC(=O)OC1CC(C)OC(C)O1 (configuration not stated) | inactive
56 | O=C(OCc1ccccc1)c1ccccc1O | inactive
57 | CCN(CC)c1ccc2c(C)cc(=O)oc2c1 | inactive
58 | c1ccc(SCCSc2ccccc2)cc1 | inactive
59 | O=C(O)/C=C/c1ccc(/C=C/C(=O)O)cc1 | inactive
60 | CCCCOC(=O)COc1ccc(Cl)cc1Cl | inactive
61 | CCCCCCN | inactive
62 | CC(=O)Nc1cccc(C)c1 | inactive
63 | COc1ccc(C)cc1N | inactive
64 | C[C@@H]1CC2(OC(O)[C@]3(C)O[C@H]23)O[C@H]2C[C@@]3(C)[C@@H]4CC[C@H]5C(C)(C)C(O[C@@H]6OC[C@@H](O)[C@H](O)[C@H]6O)CC[C@@]56C[C@@]46CC[C@]3(C)[C@@H]12 (some centres not stated) | 33.5 µM (active)
65 | C=CC1CO1 (configuration not stated) | inactive
66 | CCOC(=O)C1OC1c1ccccc1 (configuration not stated) | inactive
67 | COc1ccc(C(=O)Nc2ccccc2)cc1[N+](=O)[O-] | inactive
